Sampled rows, rich in hits. Any-hit rate of the full collection: about 2.5%.
Cruzain Triton: blocks cruzain activity in presence of Triton detergent; P25779; purified cruzain, Z-FR-AMC fluorescence, 0.01% Triton; Potency, µM, without a hit: max response, negative = inhibition, usual class: inhibitors; actives 0.43% (n = 200,000); AID 1478;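 also: plate controls were neutral wells for no effect and buffer without enzyme for full effect; nearly all actives have a fitted effect of over 40% in size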
Target sequence (P25779 123-467 limits assumed): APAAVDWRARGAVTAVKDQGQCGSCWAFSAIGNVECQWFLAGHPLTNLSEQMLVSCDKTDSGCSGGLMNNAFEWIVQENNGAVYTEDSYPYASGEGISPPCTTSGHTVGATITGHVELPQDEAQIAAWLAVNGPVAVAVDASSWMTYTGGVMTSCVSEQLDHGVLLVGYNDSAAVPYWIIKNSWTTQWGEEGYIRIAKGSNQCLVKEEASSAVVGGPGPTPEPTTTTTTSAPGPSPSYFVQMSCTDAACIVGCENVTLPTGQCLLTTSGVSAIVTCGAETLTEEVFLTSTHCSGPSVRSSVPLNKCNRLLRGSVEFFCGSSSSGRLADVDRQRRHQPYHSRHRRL
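Cysteine protease activity tested under reducing, mildly acidic conditions (100 mM sodium acetate pH 5.5, 5 mM DTT) plus 0.01% Triton X-100. Cruzain 1.5 nM; substrate Z-FR-AMC 2 uM; 15 min compound preincubation at room temperature.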
Cruzain inh noDet: inhibitors of Trypanosoma cruzi cruzain without detergent | P25779 | purified cruzain, Z-FR-AMC fluorescence, no detergent | Potency, µM, for the others: max response, negative = inhibition, most hits filed as inhibitors | actives 2.3% (n = 200,000) | AID 1476;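 also: plate controls were enzyme without inhibitor for no effect and buffer without enzyme for full effect; nearly all actives have a fitted effect of over 40% in size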
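Detergent-free condition (0.00005% Triton X-100) in acetate buffer pH 5.5 with DTT. 1.5 nM enzyme and compound were pre-mixed 15 min, then 2 uM Z-FR-AMC substrate added; reaction progress from fluorescence change between first and third reads (60 s).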
* hit, by the source's call; ? = inconclusive; ! = a repeat was not active. Calls follow the shape of the dose curve; as a rule, active = well fitted curve in the direction sought with a large enough effect; inconclusive = small, poorly fitted or top-dose-only effect, or another doubt; inactive = no such curve, though single readings can be large; an effect the other way counts as inactive or inconclusive. Potency is read from the fitted curve at half-maximal effect.

SMILES | Cruzain Triton | Cruzain inh noDet
CC(=O)Nc1cccc(NC(=O)c2ccc([N+](=O)[O-])cc2Cl)c1 | -2% | 4%
Cc1nc(C(=O)Nc2ccc(Cl)cc2Cl)nn1-c1cc(OC(C)C)c(Cl)cc1Cl | -1% | 25µM*
O=C(Nc1nc2c(s1)CCCC2)c1cc(-c2ccccc2)nc2ccccc12 | -6% | 20µM*
O=C1c2ccccc2-c2onc3c(Oc4ccccc4)cc(O)c1c23 | -2% | 20µM*
Cc1ccc(C(=O)NCC(c2cccs2)S(=O)(=O)c2cccs2)cc1 (stereo not given) | -2% | 4%
COc1ccccc1NC(=O)Nc1ccc(Br)cn1 | -1% | -6%
O=C(Nc1nc(-c2ccccc2)cs1)C1CCCCN1S(=O)(=O)c1ccccc1 (stereo not given) | -11% | ?
COc1ccc(Cl)cc1NC(=O)C/C(C)=N/NC(=O)CC#N | -5% | -5%
Cc1c(NC(=O)Cc2ccc(Cl)cc2)cccc1-c1nc2cccnc2s1 | -3% | 11%
O=C(Cc1ccccc1)NC(=S)Nc1cc(C(F)(F)F)ccc1Cl | -1% | -4%
Cc1nn(C)c(Cl)c1S(=O)(=O)N[C@@H](c1ccccc1)[C@]1(C)C[C@H]1[C@@H](C)C(=O)Nc1ccc2ccccc2c1 | -4% | 16%
CC(C)CC(NC(=O)C(Cc1ccc(OCc2ccccc2)cc1)NC(=O)OC(C)(C)C)C(N)=O (stereo not given) | -1% | -2%
CCOC(=O)C1=C(CSc2nc(CC)c(C)cc2C#N)OC(N)=C(C#N)C1c1ccccc1 (stereo not given) | -6% | -18%
O=C(COC(=O)c1ccc(O)cc1)Nc1ccc(Cl)cc1C(=O)c1ccccc1 | -11% | -12%
CCOC(=O)C1CCCN(S(=O)(=O)c2cc(-c3cc(C)no3)ccc2C)C1 (stereo not given) | 0% | 18%
COc1ccc2oc(=O)cc(CN3CCN(C(=O)c4ccccc4Br)CC3)c2c1 | -6% | -4%
Cc1ccc(S(=O)(=O)N[C@H](CO)C(=O)O)cc1 | 2% | 4%
CCOC(=O)N1CCc2c(sc(NCc3cccc(F)c3)c2C(=O)Nc2ccc(OCC)cc2)C1 | -11% | 23%
O=C(/C=C/c1ccc2ccccc2c1)c1ccoc1 | 6% | 20µM*
O=[N+]([O-])c1cc(C(F)(F)F)ccc1-n1nnc2ccccc21 | -5% | 6%
CCC1CCc2c(sc(NC(=O)C3c4ccccc4Oc4ccccc43)c2C(N)=O)C1 (stereo not given) | -1% | 25µM*
C/C(=N\N=C(/N)SC1CC(=O)N(c2ccc(Cl)c(Cl)c2)C1=O)c1cccs1 (stereo not given) | -7% | 32µM*
CCOc1ccc(CCNC(=O)c2cn(C)c3ccc(S(=O)(=O)N4CCCCCC4)cc3c2=O)cc1OCC | -4% | 0%
Cc1ccc2onc(CC(=O)N3CCN(c4ccc(F)cc4)CC3)c2c1 | 28µM* | 25µM*
CCCCc1ccc(NC(=O)COc2cccc3c(=O)n(C)ccc23)cc1 | -2% | 20µM*
SMILES | Cruzain Triton | Cruzain inh noDet
CCCc1cc(N2CCN(c3ccccc3F)CC2)n2cnnc2n1 | 0% | -2%
O=C(c1cccc(Cl)c1)n1nc(-c2ccco2)nc1NCc1cccs1 | -4% | -16%
Cc1cccc(OCC(=O)NC(Cc2ccccc2)C(=O)O)c1 (stereo not given) | -3% | 4%
O=C(c1ccccc1)n1nc(-c2ccc(Cl)cc2)nc1NCc1ccco1 | -5% | 5%
CC(=O)c1cccc(NC(=O)Cn2nc(C(F)(F)F)c3c2CCC3)c1 | -5% | 9%
CCOc1ccccc1NC(=O)COC(=O)C(CC(C)C)N1C(=O)C2CC=CCC2C1=O (stereo not given) | -26% | 8%
Cc1ccccc1Cn1c(=O)n(Cc2ccc(Cl)cc2)c(=O)c2cccnc21 | 0% | 19%
COC(=O)c1ccc(NC(=O)CN(C)S(=O)(=O)c2ccc3c(c2)CCCC(=O)N3)cc1 | -1% | -8%
Cc1ccc(C(=O)Oc2oc(-c3ccccc3)nc2C=Nc2ccc(N(C)C)cc2)cc1 | 28µM* | 25µM*
CN(C)c1ccc(CC(=O)c2nc3ccccc3s2)cc1 | -4% | 20µM*
COCC(=O)OCC(=O)Nc1cc(C)c(C)cc1[N+](=O)[O-] | -2% | 4%
Cc1nc(NC(=O)c2ccc(-c3cc4ccccc4oc3=O)cc2)ccc1Br | -1% | ?
Cc1ccccc1OCC(=O)Nc1ccc(N2CCN(S(C)(=O)=O)CC2)cc1 | 8% | ?
O=C(Nc1cccnc1Cl)C1c2ccccc2Oc2ccccc21 | 3% | 1%
COCCn1c(=O)c(-c2ccc(Cl)cc2)nc2cnc(N3CCOCC3)nc21 | 2% | 4%
O=C(NCc1ccco1)c1ccc2c(c1)N(Cc1ccccc1)C(=O)c1ccccc1S2 | 1% | ?
Cc1cccc(-c2nnc(NC(=O)c3cccs3)s2)c1 | 0% | 16µM*
COc1ccc(S(=O)(=O)N2CCC(N3CCN(Cc4ccccc4)C(=O)C3=O)CC2)cc1 | 3% | 3%
C/C(CC(=O)Nc1ccc(Cl)cc1Cl)=N\NC(N)=S | 10µM* | 7.9µM*
CCCC(=O)Nc1nc(C)c(-c2csc(Nc3ccc(Cl)cc3)n2)s1 | -3% | 13µM*
Cc1ccnc(NC(=S)NC(=O)/C=C/c2ccccc2)c1 | -4% | ?
N#Cc1c(-c2cccs2)cc(-c2cccnc2)nc1N | -11% | -11%
Cc1noc2ncnc(N3CCCC(C(=O)Nc4cc(F)ccc4F)C3)c12 (stereo not given) | -1% | 5%
Cc1cccc(-n2c(/C=C/c3c(C)[nH]c4ccccc34)nc3ccccc3c2=O)c1 | 0% | -3%
CCc1nc2ccccc2n2c(-c3ccccc3)c3c(=O)n(C)c(=O)n(C)c3c12 | -1% | -2%
SMILES | Cruzain Triton | Cruzain inh noDet
Nc1nonc1-c1nc2ccccc2n1CC(=O)Nc1ccc(F)cc1 | -2% | -5%
COc1ccccc1NS(=O)(=O)c1ccc(C)c(NC(=O)c2ccc(S(=O)(=O)N3CCCCCC3)cc2)c1 | -1% | 32µM*
CC1Cc2ccccc2N1C(=O)CSc1nnc2c(n1)[nH]c1ccccc12 (stereo not given) | -1% | 1%
Cc1ccc(NC(=O)CCCN2C(=O)COc3ccc(C)cc32)c(Cl)c1 | -6% | -17%
N#Cc1ccc(-c2ccccc2)nc1SCC(=O)c1cccc(Cl)c1 | 2% | 13µM*
CC(=O)OCC(=O)[C@@]1(O)[C@H](OC(C)=O)C[C@H]2[C@@H]3CCC4=CC(=O)C=C[C@]4(C)[C@@]3(F)[C@@H](O)C[C@@]21C | -2% | 2%
Cc1ccc(-c2csc(NC(=O)COc3ccc(N(C)S(=O)(=O)c4ccc(C)cc4)cc3)n2)cc1 | 1% | 6.3µM*
Cn1c(CS/C(N)=N/N=C/c2ccccc2)c(Br)c(=O)n1-c1ccccc1 | ? | 32µM*
Cc1ccc(NC(=O)CC2Nc3ccccc3NC2=O)cc1Cl (stereo not given) | ? | 25µM*
CC(C)OCCCNC(=O)c1ccc2c(c1)N(Cc1c(F)cccc1Cl)C(=O)c1ccccc1S2 | -3% | 11%
Cc1ccc(-c2nnn(CC(=O)N(c3ccccc3F)C(C(=O)NC3CCCC3)c3ccco3)n2)o1 (stereo not given) | 1% | 3%
O=C(/C=C/c1ccco1)NC(=S)Nc1cc(-c2nc3ccccc3s2)ccc1Cl | -7% | 6.3µM*
CC(C)CNC(=O)c1cc(-c2ccc(Cl)c(Cl)c2)on1 | 8% | 13µM*

Bioassay records deposited in PubChem by National Center for Advancing Translational Sciences (NCATS).
